In PubChem BioAssay (NCI):
This is part of a sample that, as a whole, favours compounds with a hit. Of some 83,000 tested, about 20% had one in any assay.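 96-well plates, one dose, 48 hours. Percent growth reported; active if below 10.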 A number with no mark means an inactive call. The source made the active and inactive calls.

Assays:
Assay in all cases: NCI-60 one-dose screen, 48 h (100 = growth as untreated, 0 = no growth, -100 = all killed)
Conditions in all cases: 10 µM unless noted
DU-145 prostate = tested on: DU-145 prostate
K-562 leukemia = tested on: K-562 leukemia
MALME-3M melanoma = tested on: MALME-3M melanoma
MDA-MB-231 breast = tested on: MDA-MB-231 breast
RXF 393 renal = tested on: RXF 393 renal
SF-268 CNS = tested on: SF-268 CNS
SF-295 CNS = tested on: SF-295 CNS
SF-539 CNS = tested on: SF-539 CNS
UACC-257 melanoma = tested on: UACC-257 melanoma
M14 melanoma = tested on: M14 melanoma

| Compound | growth (DU-145 prostate) | growth (K-562 leukemia) | growth (MALME-3M melanoma) | growth (MDA-MB-231 breast) | growth (RXF 393 renal) | growth (SF-268 CNS) | growth (SF-295 CNS) | growth (SF-539 CNS) | growth (UACC-257 melanoma) | growth (M14 melanoma) |
| --- | --- | --- | --- | --- | --- | --- | --- | --- | --- | --- |
| Cc1cn(-c2cc(NC(=O)c3ccc(C)c(Nc4nccc(-c5cccnc5)n4)c3)cc(C(F)(F)F)c2)cn1 | 46% | -11.1% (active) | -15% (active) | 40% | -4.7% (active) | 55.8% | 42.9% | 82.4% | 34.5% | 8.64% (active) |
| CCCCn1c(C)nc2cc(Nc3nc(N4CCCCC4)nc4nc[nH]c34)ccc21 | 60.2% | 28.7% | 61.5% | 39.2% | 22.1% | 60.4% | 47.1% | 71.2% | 62.1% | 32.8% |
| CC1=CC2c3oc(-c4ccccc4)c(C(=O)c4ccccc4)c3CNC2C=C1 (stereo not given) | 112% | 95.8% | 98.8% | 88.4% | 94.2% | 97.9% | 95.9% | 109% | 70.6% | 96.1% |
| Cn1ccnc1C(=O)/C=C/c1ccc(CC(=O)Nc2ccc(Br)cc2)cc1 | 3.61% (active) | 6.58% (active) | 75.5% | 10.1% | 21% | 16.2% | 19.4% | -38.5% (active) | 79.1% | 53.6% |
| CN1[C@@H]2CC[C@H]1/C(=C\c1ccccc1)C1=C2[C@@H](c2ccccc2)C(C#N)=C(N)O1 | 51.5% | 64.4% | 88.8% | 94.9% | 63% | 77% | 83.8% | 97.8% | 54.6% | 75.6% |
| CC(=O)O[C@]1(C)C[C@H](O)[C@]2(O)C=CO[C@H](O[C@@H]3O[C@H](CO)[C@@H](O)[C@H](O)[C@H]3O)[C@@H]21 | 102% | 97.3% | 97.5% | 98.5% | 109% | 94.3% | 90.9% | 97.5% | 109% | 98.6% |
| COc1cc(Nc2ncc(F)c(Nc3ccc4c(n3)N(COP(=O)(O)O)C(=O)C(C)(C)O4)n2)cc(OC)c1OC | 30.9% | 32.3% | 53.1% | 15.9% | -79.9% (active) | 7.3% (active) | 15.5% | -70.1% (active) | 66.2% | 39% |
| CO[C@H](C(=O)N[C@@H](CCCCNC(=O)OCc1ccccc1)C(=O)OC(C)(C)C)[C@@H]1Cc2cc3cc(OC4CC(OC5CC(O)C(O)C(C)O5)C(O)C(C)O4)c(C)c(O)c3c(O)c2C(=O)[C@H]1OC1CC(OC2CC(OC3CC(C)(O)C(O)C(C)O3)C(O)C(C)O2)C(O)C(C)O1 (stereo not given in full) | 26.5% | 5.35% (active) | -69.4% (active) | -71.8% (active) | -85.9% (active) | -61.5% (active) | -89.5% (active) | -32% (active) | -5.47% (active) | -69.8% (active) |
| CCCCCCCCCNCCCCCCCCC | 76.5% | 5.9% (active) | 18.4% | 66.3% | 50.5% | 79.8% | 66.6% | 56.7% | 67.2% | -48.6% (active) |
| C[C@H](NC(=O)c1c(N)nn2cccnc12)c1cc2cccc(C#Cc3cnn(C)c3)c2c(=O)n1-c1ccccc1 | 34.6% | 17.4% | 50.1% | 37.8% | -16% (active) | 25.3% | 11.6% | 21.7% | 39.1% | 29.5% |
| CC#CC(=O)N1CCC[C@H]1c1nc(-c2ccc(C(=O)Nc3ccccn3)cc2)c2c(N)nccn12 | 89.1% | 77.2% | 99% | 90.3% | 93.3% | 79.5% | 89.9% | 95.4% | 57.7% | 83.1% |
| CN(C)C/C=C/C(=O)Nc1cc2c(Nc3ccc(F)c(Cl)c3)ncnc2cc1O[C@H]1CCOC1 | -7.97% (active) | 0.783% (active) | -75.1% (active) | -13.7% (active) | -22% (active) | 6.2% (active) | 29.8% | -84.6% (active) | -70.7% (active) | -82.8% (active) |
| Oc1ccc(C(c2ccc(O)cc2)C(Cl)(Cl)Cl)cc1 | 109% | 79.7% | 134% | 98.2% | 101% | 96.9% | 96.1% | 99.9% | 119% | 105% |
| CC(C)(C)c1nc(-c2cccc(NS(=O)(=O)c3c(F)cccc3F)c2F)c(-c2ccnc(N)n2)s1 | 105% | 50.8% | 21.8% | 47.1% | 90% | 105% | 112% | 114% | 25.2% | 32% |
| CN1CCN(c2ccc(C(=O)Nc3n[nH]c4ccc(Cc5cc(F)cc(F)c5)cc34)c(NC3CCOCC3)c2)CC1 | 19.7% | -47.8% (active) | -83.4% (active) | -68.7% (active) | -90.5% (active) | -60.5% (active) | -70.4% (active) | -92.4% (active) | -85.4% (active) | -79.7% (active) |
| Cn1cnc2c(F)c(Nc3ccc(Br)cc3Cl)c(C(=O)NOCCO)cc21 | 69.6% | 47.2% | -16.2% (active) | 24.7% | 14.7% | 77.2% | 82.8% | 69% | -21.2% (active) | 6.05% (active) |
| O=C(Nc1cccc([N+](=O)[O-])c1)c1ccc(Cl)c(Cl)c1 | 74.8% | 79.9% | 30.2% | 80.7% | 62.8% | 54.4% | 58.7% | 83% | 92.5% | 93.1% |
| C/C(=C(/c1ccc(Cl)cc1)c1ccc(OCCN2CCCCC2)cc1)c1ccccc1 | 97.6% | 13.2% | 76.9% | 80.2% | 84.7% | 90.5% | 83.8% | 69.6% | 80.3% | 67.1% |
| O=C(Cc1ccc(-c2ccc(OCCN3CCOCC3)cc2)cn1)NCc1ccccc1 | 8.3% (active) | 7.04% (active) | 40.4% | 26.7% | 29.3% | 29.6% | 11.7% | -33.2% (active) | 8.49% (active) | 0.711% (active) |
| Cc1cc(Nc2ncnc3ccc(NC4=NC(C)(C)CO4)cc23)ccc1Oc1ccn2ncnc2c1 | 35.2% | 10% | -8.78% (active) | -4.62% (active) | 0.527% (active) | 41.8% | 52.7% | 30.4% | 4.04% (active) | 8.95% (active) |
| COc1ccc(COc2cc3oc(=O)c4cc(C(C)O)ccc4c3cc2OC)cc1 (stereo not given) | 94.9% | 20.1% | 66.8% | 67.2% | 47.8% | 55.8% | 49% | 60.7% | 42.8% | 57.6% |
| O=C(Nc1cn[nH]c1-c1nc2ccc(CN3CCOCC3)cc2[nH]1)NC1CC1 | 41% | 12.7% | 51.8% | 1.37% (active) | -56.5% (active) | 23.8% | -10.5% (active) | -60.9% (active) | 59.7% | 34% |
| O=C(Cc1ccc(/C=C/C(=O)c2ncc[nH]2)cc1)Nc1ccc(Br)cc1 | 19.9% | 1.86% (active) | 74.4% | 10% | 19.4% | 22.2% | 26.9% | -51.1% (active) | 69.8% | 31.4% |
| C[C@@H](Oc1cc(-c2cnn(C3CCNCC3)c2)cnc1N)c1c(Cl)ccc(F)c1Cl | -0.0589% (active) | -38.7% (active) | -88.2% (active) | -58.6% (active) | -87.3% (active) | 1.66% (active) | -72.1% (active) | -95.5% (active) | -83.3% (active) | -77.2% (active) |
| CC(=O)CC1CCCC1c1ccc2ccccc2c1 (stereo not given) | 107% | 104% | 99.1% | 102% | 109% | 102% | 106% | 95.8% | 97.8% | 109% |
| CC(C)(O)CC(=O)NCCn1ccc2ncnc(Nc3ccc(Oc4cccc(C(F)(F)F)c4)c(Cl)c3)c21 | 27.4% | 4.49% (active) | -8.01% (active) | 11.9% | 3.66% (active) | 29.3% | 31% | 8.28% (active) | -26.8% (active) | -1.37% (active) |
